# Results reported in the supplement of paper PMC6555819.
# Tested on: VDR:RXRa (NR concentration 270 nM, RXRa partner concentration 90 nM)
# Assay: PBM binding z-score (relative to random genomic background probes); higher = stronger binding; sequences stand for … in GC…GCGATTGACAGCGTAGAATGAAGG
# Protocol: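 Protein-binding microarray (Agilent 4x180K custom design, double-stranded 60-nt probes: 5' GC cap, 34-nt variable region, 24-nt constant primer region; full probe sequence given). Purified or IVT nuclear receptor:RXRα heterodimers (3:1 NR:RXRα, mostly 270:90 nM) or homodimers were incubated for 1 h in PBS with 2% milk and no ligand, then detected with Alexa488 antibodies. Fluorescence from o1-orientation probes (~5 replicates averaged) was converted to z-scores against 500 random hg19 background probes. Variable regions are seed direct-repeat (DR0–DR5) sites, all their single-nucleotide variants and half-site ablations.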
row,Sequence,PBM binding z-score
1,AGTCAAAGTTCATATAGGTAACGTAAGATATGCT,4.4
2,TCTATTAGTTGAAGGGCAACCGGCGAGTCCGTTT,0.946
3,CGTCCAAGCTCAATGCTAGGTCAGTGAAAGCATT,-0.0498
4,CAAACTAGGTCACCGGAAGGGCAAAGTCCGCATG,3.81
5,TCATATAGGTAAATGCTAGGAGAAAGTCCGATCT,0.71
6,ACAGACAGGTGATGAAGGTAACGCAGGCTATCAT,-0.0633
7,AGAATGAGGTTATTCGTAGATCAGGGAAGAAAGT,1.78
8,TCTATTAGCTGATTAGGGCAACCGAAACAGCGGA,0.11
9,AGAATGAGGTTATTAAGATCAAGGAATTGCGGTC,3.11
10,ACTAGCAGGCCAAGGGACACTCAAGATTAGTCCG,-0.487
11,TCGAGTAGGTTAGGCGCATTCAGAATGGCGTCGA,-0.563
12,GATACAGGGTCAGCTAGAGGCCAGAGGATGGAAA,3.12
13,AATACAGGGACACTAGGCCAGAGTAGGTACGAAT,-0.219
14,GCTTGTAGATCAAGCTTAAGAAAGACTAAGCTAA,-0.459
15,TCTGCTAGGTCAGTCGGTCAGCTAACGAGCTGCC,0.139
16,TCATATAGGTAAATGCCAGGTGAAAGTCCGATCT,1.12
17,GCAGACAGGTGAAACGCAGGTATCTCAGGGTGGC,-0.475
18,TAGCCTAGGTCATTCAGGGGCCAGTGTAGAAAGC,3.33
19,TCTTGTAGAACAAAGGTTAAGAAAGCCGAAGCCT,1.18
20,TCTTGTAGATCAGCAGGTTACGAAAGCTGGCCAA,-0.0746

row,Sequence,PBM binding z-score
1,AGAACGACGGCAATGAGTTGATAGCACGGGTGGC,-0.0161
2,CCTACTGGGCCTAGGTCATTGATCAGTCAAAGCA,0.813
3,CATACAGGGTCAGCTTGGCCAGAGTAGGGACGGC,2.81
4,CGTCCAAGGTCAATGCTAGGTTAGTGAAAGCATT,4.02
5,CCTGCTAGGTCAATGGTCATCTAAAGCAGCTCGC,1.31
6,CCGAGTAGGTTATGGGGCATTCTGGCAACGGTGA,-0.0151
7,GCATATAGGTACTACAAGGTGAAAGTCCGATTGT,0.143
8,CGTCCAAGGTGAATGCTAGGTCAGTGAAAGCATT,0.559
9,TGAATGAGGTTATAAGAGCAGGGAACGTTGCAAA,0.901
10,TCTTGTAGATCATGCAGGTTAAGAAAGCCTGAGT,0.976
11,ACAGACAGCTGATGAAGGTAACTCAGGCTATCAT,-0.282
12,ACTCAAAGTTCATCTAGGTAACGTAAGATATGCT,4.98
13,ATACGTAGGTTAAGGGTCATTCAGGTTGGTTCGC,5.82
14,GTACCAAGGTGAATAGTTCGTTGATGAGTAGGCG,0.251
15,TCATATAGGTAATGGTGAAAGTCGAACGATATGA,0.243
16,CAAACTAGGTCAAGGTCAACGTCGGTTTGTGCCA,5.02
17,CCTTACGGGTCAAGGTTATGGCACGGGTGGTACG,3.53
18,TCGCGTAGGTTACCAATGGGGCATTCAGCTTTCT,0.236
19,GCTAGCAGGCCATTTGGGTCACTCTATGACGGGC,0.648
20,CATACAGGGTCAGCTAGGCCATAGTAGGGACGGC,4.92
